This is an account of results in ChEMBL document CHEMBL1961873, “Compounds: GSK PKIS; Assays: Nanosyn kinase panel” (2012).

Test [1] addresses Dual specificity protein kinase CLK3 (Homo sapiens) (UniProt P49761). The conditions noted are these: at 1 µM.
The target in test [2] is Dual specificity tyrosine-phosphorylation-regulated kinase 1A (Homo sapiens) (UniProt Q13627). The conditions noted are these: at 0.1 µM.
For test [3] the target is unchanged. The settings on record: at 1 µM.
Test [4] deals with Dual specificity tyrosine-phosphorylation-regulated kinase 1B (Homo sapiens) (UniProt Q9Y463). The conditions noted are these: at 0.1 µM.
Chain of Dual specificity tyrosine-phosphorylation-regulated kinase 1B (Homo sapiens) (Q9Y463 whole entry, looked up): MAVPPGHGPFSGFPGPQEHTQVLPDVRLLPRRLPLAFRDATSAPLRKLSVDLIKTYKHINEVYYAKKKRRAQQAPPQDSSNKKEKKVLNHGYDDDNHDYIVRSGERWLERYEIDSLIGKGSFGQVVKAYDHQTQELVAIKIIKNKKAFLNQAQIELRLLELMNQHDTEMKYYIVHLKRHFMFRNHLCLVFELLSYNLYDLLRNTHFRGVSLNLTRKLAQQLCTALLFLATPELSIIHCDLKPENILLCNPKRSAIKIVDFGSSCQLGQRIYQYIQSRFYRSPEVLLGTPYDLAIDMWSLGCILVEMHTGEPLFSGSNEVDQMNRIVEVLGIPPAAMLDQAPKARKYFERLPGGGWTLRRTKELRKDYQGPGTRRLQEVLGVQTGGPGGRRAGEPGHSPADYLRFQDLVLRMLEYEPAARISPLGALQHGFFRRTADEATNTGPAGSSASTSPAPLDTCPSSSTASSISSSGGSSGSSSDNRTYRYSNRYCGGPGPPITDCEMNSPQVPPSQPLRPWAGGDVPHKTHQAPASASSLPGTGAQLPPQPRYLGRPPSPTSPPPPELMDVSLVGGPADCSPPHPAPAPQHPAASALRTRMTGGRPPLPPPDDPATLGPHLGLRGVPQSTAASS
Test [5] shares this target. The conditions noted are these: at 1 µM.
The target of test [6] is T1, Dual specificity tyrosine-phosphorylation-regulated kinase 2 (Homo sapiens) (UniProt Q92630).
T1 sequence (whole entry): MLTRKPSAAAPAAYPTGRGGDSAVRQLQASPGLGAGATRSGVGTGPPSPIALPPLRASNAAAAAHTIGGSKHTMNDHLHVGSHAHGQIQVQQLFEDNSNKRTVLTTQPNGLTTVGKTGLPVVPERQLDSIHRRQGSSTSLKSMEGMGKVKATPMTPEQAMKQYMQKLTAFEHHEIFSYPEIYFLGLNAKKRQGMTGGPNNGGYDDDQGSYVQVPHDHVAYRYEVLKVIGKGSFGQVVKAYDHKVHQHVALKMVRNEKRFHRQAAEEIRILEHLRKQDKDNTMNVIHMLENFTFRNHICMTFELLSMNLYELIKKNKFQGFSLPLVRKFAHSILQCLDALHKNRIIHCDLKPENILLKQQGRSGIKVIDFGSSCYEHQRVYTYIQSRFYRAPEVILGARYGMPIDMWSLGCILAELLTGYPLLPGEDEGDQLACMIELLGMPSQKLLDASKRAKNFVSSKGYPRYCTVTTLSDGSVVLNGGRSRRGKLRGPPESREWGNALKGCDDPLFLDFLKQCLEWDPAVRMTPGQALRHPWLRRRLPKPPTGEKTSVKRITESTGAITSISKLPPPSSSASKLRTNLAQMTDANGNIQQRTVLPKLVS
The conditions noted are these: at 0.1 µM.

For test [7], the target named is T1, Dual specificity tyrosine-phosphorylation-regulated kinase 2 (Homo sapiens). The settings on record: at 1 µM.
Test [8] has as its target Glycogen synthase kinase-3 alpha (Homo sapiens) (UniProt P49840). The settings on record: at 0.1 µM.
For test [9] the target is unchanged. The settings on record: at 1 µM.
For test [10], the target named is Glycogen synthase kinase-3 beta (Homo sapiens) (UniProt P49841). The settings on record: at 0.1 µM.
Chain of Glycogen synthase kinase-3 beta (Homo sapiens) (P49841 whole entry, looked up): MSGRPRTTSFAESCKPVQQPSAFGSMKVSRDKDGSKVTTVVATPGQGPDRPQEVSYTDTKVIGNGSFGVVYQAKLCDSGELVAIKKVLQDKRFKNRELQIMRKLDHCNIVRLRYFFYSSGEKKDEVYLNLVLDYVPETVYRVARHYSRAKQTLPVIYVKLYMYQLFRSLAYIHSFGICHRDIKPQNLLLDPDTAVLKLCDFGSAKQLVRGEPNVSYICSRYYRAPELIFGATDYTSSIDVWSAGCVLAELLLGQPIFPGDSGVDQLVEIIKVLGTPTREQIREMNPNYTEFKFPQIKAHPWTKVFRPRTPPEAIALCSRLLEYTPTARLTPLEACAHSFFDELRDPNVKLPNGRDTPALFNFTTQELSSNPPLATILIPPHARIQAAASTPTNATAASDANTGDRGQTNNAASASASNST
Test [11] has the same target. The conditions noted are these: at 1 µM.
The target in test [12] is Homeodomain-interacting protein kinase 1 (Homo sapiens) (UniProt Q86Z02). The settings on record: at 0.1 µM.
Chain of Homeodomain-interacting protein kinase 1 (Homo sapiens) (Q86Z02 whole entry, looked up): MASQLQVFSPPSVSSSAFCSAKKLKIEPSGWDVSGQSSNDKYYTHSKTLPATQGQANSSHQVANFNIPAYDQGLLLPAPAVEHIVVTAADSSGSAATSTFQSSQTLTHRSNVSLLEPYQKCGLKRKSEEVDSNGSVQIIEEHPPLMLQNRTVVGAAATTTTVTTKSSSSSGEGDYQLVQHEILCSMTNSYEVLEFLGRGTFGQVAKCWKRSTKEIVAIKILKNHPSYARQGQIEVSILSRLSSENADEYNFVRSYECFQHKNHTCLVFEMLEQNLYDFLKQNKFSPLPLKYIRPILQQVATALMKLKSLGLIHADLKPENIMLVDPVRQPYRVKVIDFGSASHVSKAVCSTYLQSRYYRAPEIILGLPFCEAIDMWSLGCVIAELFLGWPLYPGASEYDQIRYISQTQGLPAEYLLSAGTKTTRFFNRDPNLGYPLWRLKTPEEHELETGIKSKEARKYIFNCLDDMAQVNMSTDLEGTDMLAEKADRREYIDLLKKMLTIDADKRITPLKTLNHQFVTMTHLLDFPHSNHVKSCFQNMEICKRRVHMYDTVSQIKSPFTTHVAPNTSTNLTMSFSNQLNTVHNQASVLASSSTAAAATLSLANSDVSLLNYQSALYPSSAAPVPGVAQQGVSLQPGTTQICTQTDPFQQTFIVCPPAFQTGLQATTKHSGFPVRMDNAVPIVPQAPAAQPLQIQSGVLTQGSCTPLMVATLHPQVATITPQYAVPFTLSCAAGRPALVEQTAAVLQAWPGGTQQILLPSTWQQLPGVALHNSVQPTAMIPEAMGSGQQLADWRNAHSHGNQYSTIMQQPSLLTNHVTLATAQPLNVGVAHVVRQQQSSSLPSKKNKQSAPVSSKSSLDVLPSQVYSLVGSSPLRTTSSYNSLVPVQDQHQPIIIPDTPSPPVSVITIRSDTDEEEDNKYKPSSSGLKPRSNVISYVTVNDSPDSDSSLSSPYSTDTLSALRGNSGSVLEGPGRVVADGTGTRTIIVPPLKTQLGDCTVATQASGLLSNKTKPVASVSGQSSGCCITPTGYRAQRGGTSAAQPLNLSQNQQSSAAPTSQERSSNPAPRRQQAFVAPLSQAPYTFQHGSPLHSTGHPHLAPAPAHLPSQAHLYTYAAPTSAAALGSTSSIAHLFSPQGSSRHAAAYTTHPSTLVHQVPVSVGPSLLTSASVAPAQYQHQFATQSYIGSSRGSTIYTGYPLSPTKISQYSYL
Test [13] has the same target. The settings on record: at 1 µM.
The target of test [14] is T2, Homeodomain-interacting protein kinase 4 (Homo sapiens) (UniProt Q8NE63).
T2 sequence (whole entry): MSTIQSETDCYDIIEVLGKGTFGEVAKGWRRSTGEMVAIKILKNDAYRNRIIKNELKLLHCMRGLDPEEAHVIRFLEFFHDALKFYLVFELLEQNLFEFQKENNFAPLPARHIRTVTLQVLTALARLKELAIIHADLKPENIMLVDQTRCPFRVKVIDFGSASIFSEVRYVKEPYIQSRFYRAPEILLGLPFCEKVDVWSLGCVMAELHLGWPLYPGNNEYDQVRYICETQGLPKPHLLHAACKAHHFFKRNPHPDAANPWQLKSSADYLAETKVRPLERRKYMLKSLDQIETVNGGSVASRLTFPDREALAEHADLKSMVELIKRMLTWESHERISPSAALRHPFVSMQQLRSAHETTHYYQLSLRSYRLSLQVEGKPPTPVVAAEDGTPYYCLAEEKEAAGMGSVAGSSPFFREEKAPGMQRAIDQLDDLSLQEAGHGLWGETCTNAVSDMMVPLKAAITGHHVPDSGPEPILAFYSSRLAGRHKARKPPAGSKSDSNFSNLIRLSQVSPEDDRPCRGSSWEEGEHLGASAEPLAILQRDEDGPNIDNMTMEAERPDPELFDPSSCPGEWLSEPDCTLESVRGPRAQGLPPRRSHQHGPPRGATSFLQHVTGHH
The conditions noted are these: at 0.1 µM.

Test [15] concerns the target T2, Homeodomain-interacting protein kinase 4 (Homo sapiens). The conditions noted are these: at 1 µM.
In test [16] the target is Mitogen-activated protein kinase 9 (Homo sapiens) (UniProt P45984). The conditions noted are these: at 0.1 µM.
Chain of Mitogen-activated protein kinase 9 (Homo sapiens) (P45984 whole entry, looked up): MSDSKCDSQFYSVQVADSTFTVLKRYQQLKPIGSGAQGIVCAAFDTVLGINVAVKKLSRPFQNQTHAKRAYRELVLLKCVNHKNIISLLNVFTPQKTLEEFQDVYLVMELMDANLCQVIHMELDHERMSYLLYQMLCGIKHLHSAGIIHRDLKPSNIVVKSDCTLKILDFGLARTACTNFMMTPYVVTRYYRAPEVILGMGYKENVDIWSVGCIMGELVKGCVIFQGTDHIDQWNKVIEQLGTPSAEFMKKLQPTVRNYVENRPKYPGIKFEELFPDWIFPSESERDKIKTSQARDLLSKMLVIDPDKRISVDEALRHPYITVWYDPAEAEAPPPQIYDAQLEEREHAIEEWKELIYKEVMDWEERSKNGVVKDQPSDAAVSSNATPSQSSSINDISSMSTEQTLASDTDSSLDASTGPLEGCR
The target is the same in test [17]. The settings on record: at 1 µM.
The target in test [18] is Mitogen-activated protein kinase 1 (Homo sapiens) (UniProt P28482). The conditions noted are these: at 0.1 µM.
Chain of Mitogen-activated protein kinase 1 (Homo sapiens) (P28482 whole entry): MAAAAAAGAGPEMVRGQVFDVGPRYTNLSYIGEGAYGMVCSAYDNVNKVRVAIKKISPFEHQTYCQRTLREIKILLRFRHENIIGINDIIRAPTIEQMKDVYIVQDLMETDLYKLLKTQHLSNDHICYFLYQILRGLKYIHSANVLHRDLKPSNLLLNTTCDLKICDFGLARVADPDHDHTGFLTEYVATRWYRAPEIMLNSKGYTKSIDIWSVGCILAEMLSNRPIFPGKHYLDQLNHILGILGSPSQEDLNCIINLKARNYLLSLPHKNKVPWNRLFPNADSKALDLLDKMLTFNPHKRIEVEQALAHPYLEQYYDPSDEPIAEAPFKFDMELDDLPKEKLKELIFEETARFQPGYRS
Test [19] has the same target. The settings on record: at 1 µM.
Test [20] deals with Mitogen-activated protein kinase 3 (Homo sapiens) (UniProt P27361). The settings on record: at 0.1 µM.
Chain of Mitogen-activated protein kinase 3 (Homo sapiens) (P27361 whole entry): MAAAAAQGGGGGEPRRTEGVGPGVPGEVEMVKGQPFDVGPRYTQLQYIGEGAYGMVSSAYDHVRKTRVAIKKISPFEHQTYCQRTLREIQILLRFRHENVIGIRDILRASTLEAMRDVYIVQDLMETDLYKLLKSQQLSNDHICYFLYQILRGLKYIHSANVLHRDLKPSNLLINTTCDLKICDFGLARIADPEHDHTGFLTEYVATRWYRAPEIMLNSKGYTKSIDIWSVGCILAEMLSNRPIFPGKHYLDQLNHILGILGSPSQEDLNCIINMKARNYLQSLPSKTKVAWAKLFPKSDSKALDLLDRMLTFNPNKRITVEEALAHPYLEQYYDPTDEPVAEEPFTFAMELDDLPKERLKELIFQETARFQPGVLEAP

Chain of Glycogen synthase kinase-3 alpha (Homo sapiens) (P49840 2-483 limits assumed): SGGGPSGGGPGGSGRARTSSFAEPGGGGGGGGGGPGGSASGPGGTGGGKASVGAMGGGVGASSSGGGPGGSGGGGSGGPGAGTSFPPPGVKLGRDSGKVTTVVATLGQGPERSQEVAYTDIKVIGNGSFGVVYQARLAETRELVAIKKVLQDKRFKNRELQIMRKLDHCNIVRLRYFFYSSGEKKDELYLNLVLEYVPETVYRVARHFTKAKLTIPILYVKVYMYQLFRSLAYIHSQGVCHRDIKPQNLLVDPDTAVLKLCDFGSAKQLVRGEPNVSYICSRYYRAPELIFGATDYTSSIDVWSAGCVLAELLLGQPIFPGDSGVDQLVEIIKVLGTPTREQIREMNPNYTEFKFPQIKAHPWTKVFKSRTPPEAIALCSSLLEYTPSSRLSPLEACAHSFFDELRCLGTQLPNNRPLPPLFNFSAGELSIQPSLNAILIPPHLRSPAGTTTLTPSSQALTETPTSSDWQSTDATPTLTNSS
Chain of Dual specificity protein kinase CLK3 (Homo sapiens) (P49761 whole entry, looked up): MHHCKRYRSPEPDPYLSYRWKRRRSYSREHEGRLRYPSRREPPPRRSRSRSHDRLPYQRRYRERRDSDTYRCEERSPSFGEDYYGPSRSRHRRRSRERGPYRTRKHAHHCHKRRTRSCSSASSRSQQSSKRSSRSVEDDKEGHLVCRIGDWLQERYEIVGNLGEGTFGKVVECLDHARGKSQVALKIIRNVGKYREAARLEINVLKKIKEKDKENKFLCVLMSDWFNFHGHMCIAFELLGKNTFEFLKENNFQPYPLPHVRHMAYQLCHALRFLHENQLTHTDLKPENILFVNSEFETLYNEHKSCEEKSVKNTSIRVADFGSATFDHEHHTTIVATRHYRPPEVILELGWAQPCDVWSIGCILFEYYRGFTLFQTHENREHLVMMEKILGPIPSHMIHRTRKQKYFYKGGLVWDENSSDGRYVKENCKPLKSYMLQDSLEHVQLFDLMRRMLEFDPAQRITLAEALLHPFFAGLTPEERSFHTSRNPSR

By inhibition is commonly meant the relative decrease from the control value, in per cent. For `FC(F)(F)c1cccc(-c2nn3ncccc3c2-c2ccnc(Nc3ccc4c(c3)OCCO4)n2)c1`, the inhibition in test [1] stood at 0.79%; in [2], 1.23%; in [3], 2.77%; in test [4], 0.78%; in test [5] it was 0.83%; in [6], 2.54%. Moreover, the inhibition is 3.26% in test [7]; 5.83% in [8]; 22.4% in test [9]; 5.36% in test [10]; 33.3% in [11]; -2.65% in test [12]. In addition, the inhibition in test [13] was 3.4%; in test [14], -0.63%; in test [15], 3.75%; in [16] it was 4.15%; in test [17] it was 20.4%; in test [18], 1.58%. For the same compound, the inhibition in test [19] came to 4.01%; in test [20] it was 1.85%.
For `CNC(=O)c1cncc(/C=C/c2ccccc2Cl)c1`, the inhibition in [1] was 0.64%; in test [2] it was -0.68%; in test [3] it was 0.12%; in test [4] it was -0.37%; in test [5], 0.88%; in test [6] it was 1.32%. The inhibition in test [7] is 1.49%; in test [8] it was 3.11%; in [9] it was 8.27%; in [10], 3.39%; in [11] it was 10%; in test [12] it was 1.58%. Also, the inhibition in test [13] was 2.44%; in test [14], 0.63%; in test [15], 1.63%; in test [16], -1.14%; in test [17] it was -1.36%; in [18], 0.37%. In addition, the inhibition in [19] was -1.68%; in test [20] it was 0.99%.
Regarding `Cc1ccc2c(-c3ccnc(Nc4ccccc4)n3)c(-c3ccc(F)cc3)nn2n1`, the inhibition was determined as 1.61% in test [1]; 0.7% in test [2]; 5.42% in test [3]; 1% in test [4]; 3.35% in [5]; 3.2% in [6]. The inhibition in test [7] was 2.94%; in test [8], 9.81%; in test [9] it was 44.8%; in test [10] it was 22.4%; in test [11], 66.7%; in [12] it was -0.41%. In addition, the inhibition was found to be 7.55% in [13]; 2.12% in test [14]; 4.2% in test [15]; 44% in test [16]; 81.2% in [17]; 4.23% in test [18]. In addition, the inhibition is 10.5% in test [19] and 3.56% in [20].
Turning to `Fc1cccc(COc2ccc(Nc3ncnc4sc(-c5ccco5)cc34)cc2Cl)c1`, the inhibition in test [1] was 0.86%; in test [2] it was 3.24%; in [3], 4.83%; in test [4] it was -1.92%; in test [5], 0.72%; in test [6], 3.21%. Also, the inhibition in [7] was 0.35%; in test [8] it was 3.67%; in [9] it was 6.09%; in test [10], 2.77%; in test [11], 4.97%; in test [12], -0.44%. The inhibition in test [13] was determined as 5.88%; in test [14] it was 2.99%; in [15] it was 5.88%; in test [16], 1.05%; in test [17], 0.94%; in test [18], 5.22%. Further, the inhibition came to 5.78% in test [19] and 2.39% in test [20].
`COc1cc(Nc2nccc(Nc3ccc4c(C)n[nH]c4c3)n2)cc(OC)c1OC`: the inhibition worked out at 6.44% in test [1]; 0.88% in test [2]; 7.54% in test [3]; 2.83% in test [4]; 5.43% in test [5]; 1.95% in [6]. The inhibition in test [7] was 4.25%; in [8], 2.79%; in test [9] it was 17.3%; in test [10] it was 2.73%; in [11], 16.1%; in test [12], -0.29%. Also, the inhibition in test [13] came out at 1.88%; in test [14], 1.59%; in test [15] it was 3.91%; in [16] it was 2.22%; in test [17] it was 13.6%; in test [18], 0.66%. Also, the values for the inhibition in test [19] and in [20] were 3.16% and 1.57%, respectively.
`CCn1c(-c2nonc2N)nc2ccccc21`: the inhibition turned out to be 2.22% in test [1]; 1.62% in test [2]; 14.6% in test [3]; 1.02% in test [4]; 7.36% in test [5]; 2.66% in [6]. Further, the inhibition is 5.28% in test [7]; 3.32% in test [8]; 24% in [9]; 3.21% in test [10]; 17.4% in [11]; 1.47% in test [12]. Further, the inhibition in test [13] came out at 4.99%; in [14], 1.45%; in [15] it was 4.14%; in test [16], 3.53%; in [17] it was 2.53%; in [18], 1.93%. In addition, the inhibition worked out at 3.93% in [19] and 3.48% in test [20].
